{"source": "PubChem BioAssay AID493244", "about": "(The Scripps Research Institute Molecular Screening Center, 2011)", "note": "“And” between values parts separate entries of the source, which are not always exact repeats. Equal values may be shown once. Among all 340,000 compounds or so, about 390 (0.11%) were called active. For the sample, actives were picked, then their nearest neighbours and some compounds at random. Values without a mark were called inactive.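 How the source made its calls: active means inhibition above the mean inhibition of all tested compounds plus 3 SD (cut at about 17% in these data); inactive means the rest.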", "data": [{"molecular_target": "Troponin I, cardiac muscle (Homo sapiens) + Troponin T, cardiac muscle (Homo sapiens) + Troponin C, slow skeletal and cardiac muscles (Homo sapiens) (UniProt P19429+P45379+P63316)", "test": "cardiac RTF calcium sensitivity inhibitors, primary screen, biochemical, IANBD-TnC fluorescence, EC70 calcium (AID 493244);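 further: assay run at fixed EC70 calcium of 1.6 mM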", "conditions": "IANBD-labeled cardiac RTF, Ca2+ fluorescence; at 7.15 µM; hits give high values", "values": [{"smiles": "C[C@]12c3[nH]c4ccc(Cl)cc4c3CCN1C(=O)[C@@H](CC(=O)NCCCn1ccnc1)C[C@@H]2C(=O)N1CCOCC1", "inhibition": "-5.19%"}, {"smiles": "C[C@]12CCC(=O)C=C1C=CC1C2CC[C@@]2(C)C1CC[C@@]21CCC(=O)O1", "note": "(stereo partly specified)", "inhibition": "2.44%"}, {"smiles": "CCCCCn1c(=O)c(C(=O)OCC)c(Cl)c2ccccc21", "inhibition": "2.78%"}, {"smiles": "O=C(/C(=N\\O)n1cncn1)c1ccc(Br)cc1Br", "inhibition": "-6.03%"}, {"smiles": "O=C1Nc2c(Br)cc(Br)cc2C1(O)N1CCOCC1", "note": "(stereo unspecified)", "inhibition": "-1.44%"}, {"smiles": "CC1CC(C)CN(C(=O)CSc2ccsc2[N+](=O)[O-])C1", "note": "(stereo unspecified)", "inhibition": "-12.4%"}, {"smiles": "COc1ccccc1C(=O)N1CCNC(=O)C1CC(=O)Nc1ccc(Cl)cc1", "note": "(stereo unspecified)", "inhibition": "1.41%"}, {"smiles": "COc1ccc(/C=C(/NC(=O)c2ccccc2)C(=O)Nc2cccc(C(=O)O)c2)cc1", "inhibition": "-3.42%"}, {"smiles": "CCCC/S(C)=N/S(=O)(=O)c1ccc(C)cc1", "note": "(stereo unspecified)", "inhibition": "-2.27%"}, {"smiles": "COc1ccc(Cl)cc1NC(=O)[C@@H]1CCCN1C(=O)c1cccs1", "inhibition": "5.41%"}, {"smiles": "COc1ccccc1CCC(=O)NNC(=O)c1ccncc1", "inhibition": "-23.1%"}, {"smiles": "CCCCC(NC(=O)c1cccc(Br)c1)C(=O)O", "note": "(stereo unspecified)", "inhibition": "-10.9%"}, {"smiles": "CCCOc1ccc(N2C(=O)CC(N(CCc3ccc(S(N)(=O)=O)cc3)C(C)=O)C2=O)cc1", "note": "(stereo unspecified)", "inhibition": "11.4%"}, {"smiles": "CCOC(=O)c1sc(N(Cc2ccccc2)C(=O)CN2C(=O)CN(C)C2=O)nc1C", "inhibition": "-19.2%"}, {"smiles": "CCN(CC)S(=O)(=O)c1ccc(N2CCOCC2)c(NC(=O)C2CSC3(C)CCC(=O)N23)c1", "note": "(stereo unspecified)", "inhibition": "-5.18%"}, {"smiles": "COc1cc(OC)cc(C(=O)NCC(=O)OCC(=O)NC(C)CCc2ccccc2)c1", "note": "(stereo unspecified)", "inhibition": "-1.01%"}, {"smiles": "CCCCOc1ccc(N(CC(=O)NCC2CCCO2)C(=O)CCC(=O)Nc2cc(C)ccn2)cc1", "note": "(stereo unspecified)", "inhibition": "-5.97%"}, {"smiles": "CCCCSc1nnc2c(n1)OC=Nc1ccccc1-2", "inhibition": "-2.01%"}, {"smiles": "Cc1ccc(-n2c(=O)c(C#N)cc3c(=O)n4ccccc4nc32)cc1C", "inhibition": "-2.12%"}, {"smiles": "Cc1cc(C)nc(Nc2n[nH]c(-c3ccccc3N)n2)n1", "inhibition": "2.72%"}, {"smiles": "C/C(=N\\NC(=O)C(N)=O)c1ccc2c(c1)OCCO2", "inhibition": "17.1% (active)"}, {"smiles": "O=C(COC(=O)c1ccc(NS(=O)(=O)c2cccs2)cc1O)Nc1ccc(F)cc1", "inhibition": "-3.11%"}, {"smiles": "CCNC(=S)NCC", "inhibition": "-5.85%"}, {"smiles": "Cc1ccc(C(=O)C[n+]2cc(-c3ccccc3)n3c2CCCCC3)cc1", "inhibition": "-12.2% and -7.58%"}, {"smiles": "C[N+](C)(C)CCNC(=O)c1cc[n+](Cc2ccccc2)c(/C=N/O)c1", "inhibition": "0.25%"}, {"smiles": "CC(=O)Nc1nc(N(C)C)nc(N(C)C)n1", "inhibition": "2.09%"}, {"smiles": "Cc1ccc(NC(=O)C2CC2)cc1S(=O)(=O)N1CCOCC1", "inhibition": "5.9%"}, {"smiles": "CCn1c(O)c(N=NC2=NC(=O)CS2)c2cc(C)ccc21", "inhibition": "3.93%"}, {"smiles": "COc1cccc(-n2c(=S)sc3c(=O)n(-c4ccccc4OC)c(SCC4OCCO4)nc32)c1", "inhibition": "-13.4%"}, {"smiles": "Cc1cccc(-c2c(NC(=O)c3ccco3)oc3ccc(Cl)cc3c2=O)c1", "inhibition": "-4.74%"}, {"smiles": "Cc1ccc2nc(Nc3ncc4c(n3)CC(C)(C)CC4=O)nc(C)c2c1", "inhibition": "-5.46%"}, {"smiles": "O=C(O)c1cccc(S(=O)(=O)Nc2ccc(O)cc2Sc2nc3ccccc3s2)c1", "inhibition": "20.3% (active)"}, {"smiles": "CCn1c(SCc2cc(=O)n3ccsc3n2)nc2ccccc21", "inhibition": "-0.11%"}, {"smiles": "CC1CN(S(=O)(=O)c2cccc(C(F)(F)F)c2)CN1C(=O)N1CCOCC1", "note": "(stereo unspecified)", "inhibition": "9.08%"}, {"smiles": "Cc1ccccc1N(C(=O)Cc1cccs1)C(C(=O)NC1CCCCC1)c1cn(C)nc1C", "note": "(stereo unspecified)", "inhibition": "-6.48%"}, {"smiles": "COc1ccc(CCC(=O)Nc2ccc(Cl)c(S(=O)(=O)N3CCOCC3)c2)cc1OC", "inhibition": "-10.9%"}]}]}
